# Screening data deposited in PubChem by National Center for Advancing Translational Sciences (NCATS).
# Abeta rescue: qHTS for compounds that reverse cellular toxicity of Amyloid beta (A-beta) peptide in yeast: Primary Screen; yeast expressing A-beta42, growth rescue, OD600, 48 h; response scale: 0% DMSO, 100% iron-clioquinol control; 410,000 tested, 0.063% active; AID 1347071, 2019; Potency, µM (top dose mostly 46.1 µM), actives largely listed as activators; also: nearly all actives have a fitted effect of over 55% in size
#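 Growth rescue measured by 600 nm absorbance after 48 h yeast culture at 30 C with compound. Values normalized between DMSO and an equimolar ferric chloride plus clioquinol control.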
# Rango release inh: qHTS Assay for Inhibitors of RanGTP induced Rango (Ran-regulated importin-beta cargo) - Importin beta complex dissociation. Snurportin-1 (Homo sapiens) + GTP-binding nuclear protein Ran (Homo sapiens) + Importin …. Biochemical FRET Rango-importin beta, RanGTP-induced dissociation. Potency, µM (top dose mostly 46.1 µM), for the others: at the top dose activity change, negative = inhibition. 340,000 tested, 0.071% active. AID 540253, 2011; calls by dose curve; also: % of control where 0% means no effect; nearly all actives have a fitted effect of over 45% in size
#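 Quantitative HTS using a FRET biosensor: 0.1 uM Rango, 0.25 uM importin beta, 0.6 uM Ran, 2 mM GTP, 0.2 uM RCC1 final, PBS with DTT, Tween-20 and BSA. Post-read taken 45 min after Ran addition.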
# TDP-43 yeast inh: qHTS of TDP-43 Inhibitors; TDP-43 expressing yeast growth rescue, BacTiter-Glo, 24 h; Potency, µM (series often up to 46.1 µM), without a hit: at the top dose growth rescue (activation), most hits filed as activators; 410,000 tested, 1.8% active; AID 652104, 2013; also: % of control where 0% means no effect; nearly all actives have a fitted effect of over 50% in size
#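 Yeast expressing TDP-43 (pregrown in raffinose, seeded at OD600=0.02 in galactose medium) exposed to compounds 24 hr at 30 deg C. Growth read by BacTiter-Glo luminescence; rescue of toxicity appears as increased signal.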
# aSyn rescue: qHTS of alpha-syn Inhibitors; Yeast expressing alpha-synuclein, growth rescue, BacTiter-Glo, 24 h; 370,000 tested, 0.14% active; AID 652106, 2013; Potency, µM (series often up to 46.1 µM), without a hit: top-dose growth rescue (activation), hits mostly activators; also: % of control where 0% means no effect; nearly all actives have a fitted effect of over 65% in size
#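 Rescue of yeast growth: cells expressing toxic alpha-synuclein, induced in galactose at OD600 0.02, incubated with compound 24 h at 30 C. ATP luminescence quantified growth; inhibitors of toxicity appear as activators.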
# S-ASM inh: Inhibitors of Secretory Acid Sphingomyelinase (S-ASM): qHTS; placental ASM, HMU-PC fluorogenic substrate, 60 min; Potency, µM (doses to about 57.5 µM), for the others: top-dose activity change, negative = inhibition, actives largely listed as inhibitors; 340,000 tested, 0.006% active
#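 Steps: dispense placental human ASM, pin compound, wait 10 min at room temperature, add HMU-PC0 substrate at 9 uM final, incubate 60 min at 37 °C, add stop solution raising pH to 10, read fluorescence.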
# Rango complex inh: qHTS Assay for Inhibitors of Rango (Ran-regulated importin-beta cargo) - Importin beta complex formation. Importin subunit beta-1 (Homo sapiens), Q14974. Rango CFP/YFP FRET sensor + importin beta, 45 min. Potency, µM (titrated, usually from 92.2 µM), without a hit: top-dose inhibition of complex formation. 340,000 tested, 0.031% active. AID 540263, 2011; calls by dose curve;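 also: 0% = DMSO wells and 100% = buffer wells lacking importin beta; nearly all actives have a fitted effect of over 15% in size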
#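 FRET biosensor (snurportin 1 IBB flanked by EYFP and cerulean), 50 nM, with compound 5 min, then 0.125 microM importin beta in PBS, 1 mM DTT, 0.02% Tween-20, 0.1% BSA. CFP/YFP ratio read after 45 min at room temperature; pre-read flags interference.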
# An asterisk follows results filed as active; i = inactive; u = inconclusive; x = not tested or not shown. A selection: hits, their analogues and other compounds. The true share with any hit is near 2%. Unless noted, calls follow the shape of the dose curve; as a rule, active = well fitted curve in the direction sought with a large enough effect; inconclusive = small, poorly fitted or top-dose-only effect, or another doubt; inactive = no such curve, though single readings can be large; an effect the other way counts as inactive or inconclusive. Potency is read from the fitted curve at half-maximal effect.
SMILES,Abeta rescue,Rango release inh,TDP-43 yeast inh,aSyn rescue,S-ASM inh,Rango complex inh
CC(C)(Oc1ccc(Cl)cc1)C(=O)Nc1nc2ccc(S(C)(=O)=O)cc2s1,i,x,12.6µM*,x,x,x
CC1(Cc2ccccc2Cl)C(=O)Nc2c(Cl)ccc(Cl)c21 (stereo not given),i,x,31.6µM*,12.6µM*,x,x
CCC(=O)Nc1sc2c(c1C(=O)OC)CCN(Cc1ccccc1)C2,i,41.1µM*,7.7%,-0.5%,9.6%,u
CC(=O)C1=C(c2ccc(Cl)c(Cl)c2)N(C(C)=O)n2cnnc2S1,i,x,10µM*,x,x,x
O=C(CC1C(=O)OCCN1Cc1ccccc1)Nc1cccc(C(F)(F)F)c1 (stereo not given),i,x,17.8µM*,x,x,x
CC(C)CN1C(=O)/C(=C/c2cccs2)NC1=S,i,u,25.1µM*,-22.6%,-10.6%,u
O=C(Nc1cccc(NC(=O)c2cccc(F)c2)n1)c1cccc(F)c1,i,-13.7%,10µM*,-2.5%,-8.4%,-1.1%
CCOc1cccc(/C=C(/C#N)c2nc3ccccc3[nH]2)c1OCC(=O)O,i,3.3%,12.7%,-0.5%,8.5%,u
Cc1cc(=O)n(CC(=O)N2CCN(c3ccc(F)cc3)CC2)c2c1c(C)nn2C,i,x,11.2µM*,x,x,x
COc1ccc(-c2cccc(NS(=O)(=O)c3ccc(NC(C)=O)cc3)c2)nn1,i,x,20.0%,x,x,x
CCCn1c(=N)c(C(=O)NC(C)c2ccccc2)cc2c(=O)n3ccccc3nc21 (stereo not given),i,x,23.8%,x,x,x
Cc1cc(Cl)ccc1C(=O)C1CCCN(C(=O)c2ccc3ncccc3c2)C1 (stereo not given),i,11.8%,0.0%,10.4%,1.4%,-0.4%
CCOC(=O)c1c(-c2ccc(OC)cc2)csc1/N=C/C1=C(O)CCCC1=O,i,u,8.91µM*,10.8%,-4.9%,u
COc1ccc(OC)c(CNC(=O)c2ccc(C)c(NC(=O)c3nsc4ccccc34)c2)c1,i,x,-0.5%,x,x,x
Oc1ccc(/C=N/Nc2ncc(Br)cn2)c(O)c1,i,4.6%,10.4%,17.8µM*,-4.7%,0.9%
CCc1ccc2oc(-c3cc(N)ccc3O)nc2c1,i,0.0%,u,-5.0%,10.8%,6.0%
COc1cccc(C2CC(=O)Nc3c2c(=O)nc2c(C)cccn32)c1 (stereo not given),i,x,23.5%,0.3%,x,x
Cc1ccc(CNC(=O)CN(c2ccc(C(C)C)cc2)S(=O)(=O)c2c(C)n[nH]c2C)cc1,i,x,u,x,x,x
CN(C)S(=O)(=O)c1ccc2c(c1)N(CC(=O)NCc1cccc(Br)c1)C(=O)CS2,i,x,19.2%,x,x,x
COc1ccc(CC(=O)NC(=S)Nc2cccc(C)c2)cc1,i,3.5%,-6.5%,18.4%,-0.3%,-1.3%
CCc1ccc(-c2nc(CN3CCCC(C(=O)NCc4ccc(C)cc4)C3)c(C)o2)cc1 (stereo not given),i,x,7.1%,x,x,x
O=C(O)/C=C/c1cnn(-c2ccccc2)c1,i,2.5%,35.5µM*,0.4%,0.8%,3.3%
CCOC(=O)C(=CNc1cccc(N)n1)C(=O)OCC,i,1.0%,15.5%,2.4%,105.8%,4.0%
O=C(C1CCCN(S(=O)(=O)c2cccc3nonc23)C1)N1CCN(c2ccccc2Cl)CC1 (stereo not given),i,0.0%,35.5µM*,24.5%,-9.0%,u
Cc1ccc2c(c1)CCCN2C(=O)c1cnn2c1NC(=C1CC1)C=C2C(F)F,x,x,x,-0.7%,x,x
CC1(Cc2ccc(Cl)cc2)C(=O)Nc2c(Cl)ccc(Cl)c21 (stereo not given),i,x,-25.9%,u,x,x
COc1ccccc1C/C(N)=N/OC(=O)c1ccc2c(c1)OCO2,i,-4.8%,u,-70.8%,-3.9%,0.9%
CN(C)c1ccc(/C=C/c2ccnc3c(N)cccc23)cc1,x,x,x,-9.1%,x,x
CCc1ccccc1N1C(=O)N(Cc2ccccc2C)c2ccccc2S1(=O)=O,i,x,-3.8%,x,x,x
